Data on 7 molecules can be found in PubChem BioAssay (NCATS).

Results filed as inconclusive are left out. Activity calls are given as the source filed them. Unless noted, calls come from the whole dose curve; as a rule, active = well fitted curve in either direction with a large enough effect (not every such curve was filed as active); inconclusive = small, poorly fitted or top-dose-only effect, or another doubt; inactive = flat fitted curve, though single readings scatter. A value given as a limit tells only on which side of the number the result lay.

Experiment [1] addresses Lysosomal acid glucosylceramidase (Homo sapiens) (UniProt P04062). The experiment in a line: Glucocerebrosidase-p2 (AID 348; in the data active = potency below about 10 µM; note: potency is the fitted concentration of half-maximal effect). Particulars: purified GBA, blue fluorogenic substrate, 40 min. The procedure, abridged:
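Normal human glucocerebrosidase (0.2 nM) with blue fluorogenic substrate (80 uM final) in citrate/phosphate pH 5.9 with 10mM sodium taurocholate, 0.01% tween-20; 40 min RT, NaOH/glycine stop; fluorescence Ex 365/Em 440; AC50 from a titration from 0.6 nM upwards.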

Experiment [2] in a line: AP1 Signaling Pathway (AID 357).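 Note: ME-180 reporter cells stimulated with EGF at its EC50 level; % is set by controls: 0 for no effect and ±100 for the full control effect.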 The conditions noted are these: ME-180 AP-1-bla reporter, EGF-induced, beta-lactamase ratio, 5 h; at 7.69 µM (top of the series) unless noted. The procedure, abridged: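 In this screen, ME-180 cells in Opti-MEM with 0.5% dialyzed FBS received EC50 EGF and compound titrations for 5 h. AP-1 reporter beta-lactamase was detected via CCF4 ratio, giving AC50 for positive and negative modulators.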

The target of experiment [3] is Cytochrome P450 1A2 (Homo sapiens) (UniProt P05177). The experiment in a line: p450-cyp1a2 (AID 410; calls by dose curve; note: potency is the fitted concentration of half-maximal effect;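 for activity change, negative = inhibition: -100% = full effect of reference inhibitor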). The conditions noted are these: recombinant CYP1A2, luciferin-ME demethylation, luminescence; series mostly up to 57 µM. In a few lines: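 20nM CYP1A2, 100uM Luciferin-ME (=Km), 100mM KPO4; cpd 10 min RT; +NADPH regen, 60 min RT; stop/detect 20 min; luminescence. Normalized to furafylline 57 uM = full inhibition.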
Sequence of Cytochrome P450 1A2 (Homo sapiens) (P05177 whole entry, looked up): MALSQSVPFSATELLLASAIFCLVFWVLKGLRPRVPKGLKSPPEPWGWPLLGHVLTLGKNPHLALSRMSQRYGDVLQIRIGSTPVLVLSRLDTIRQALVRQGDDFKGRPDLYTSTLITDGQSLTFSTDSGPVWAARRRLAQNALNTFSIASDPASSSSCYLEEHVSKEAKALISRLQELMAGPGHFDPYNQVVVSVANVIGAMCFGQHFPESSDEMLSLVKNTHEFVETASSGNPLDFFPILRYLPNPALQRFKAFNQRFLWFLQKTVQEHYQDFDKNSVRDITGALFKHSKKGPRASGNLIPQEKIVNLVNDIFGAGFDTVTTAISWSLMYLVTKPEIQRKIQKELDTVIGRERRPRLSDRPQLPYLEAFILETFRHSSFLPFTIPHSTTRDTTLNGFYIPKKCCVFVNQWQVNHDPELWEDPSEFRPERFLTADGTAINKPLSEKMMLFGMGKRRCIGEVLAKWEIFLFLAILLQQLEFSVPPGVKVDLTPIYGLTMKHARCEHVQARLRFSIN

Experiment [4] can be described thus: Stat Signaling Pathway (AID 446).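 Note: ME-180 cervical cancer cells given 40 pM IL-6 alongside compound; SIE-controlled beta-lactamase reporter measured as 460/530 nm FRET emission ratio; % is set by controls: 0 for no effect and ±100 for the full control effect.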 Particulars: ME-180 (cervical carcinoma) SIE beta-lactamase reporter, IL-6 stimulated, 5 h; at 7.69 µM (top of the series) unless noted. The procedure, abridged:
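Emission at 460 and 530 nm (excitation 405 nm) reports SIE-controlled beta-lactamase in ME-180 cells. Cells received compound with 40 pM IL-6 for 5 hrs at 37 C; data scaled between 300 pM IL-6 and 125 nM JAK-inhibitor controls.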

Experiment [5] concerns the target Glucocorticoid receptor (Homo sapiens) (UniProt P04150). The experiment in a line: GR-EFC Redistribution (AID 451; calls by dose curve; note: potency is the fitted concentration of half-maximal effect). The conditions noted are these: CHO-K1 GR-EFC translocation, beta-gal luminescence, 2 h. The procedure, abridged:
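CHO-K1 cells expressing nuclear EA and GR-ED fragments of b-gal; compounds titrated up to 46 uM final, 2 h at 37 C. GR nuclear translocation read as complemented b-gal luminescence after 1 h RT detection.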

In experiment [6] the target is Mitogen-activated protein kinase 10 (Mus musculus) (UniProt Q61831). The experiment in a line: JNK3 AlphaScreen Assay (AID 530).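 Note: kinase came from lysate of stimulated human HepG2 cells; signal reports phosphorylation of biotinylated GST-cJun 1-79 at Ser73 with 10 µM ATP; % is set by controls: 0 for no effect and ±100 for the full control effect.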 The conditions noted are these: JNK3 lysate, c-Jun phosphorylation; series mostly up to 57.1 µM. The procedure, abridged: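 HepG2 lysate (IL-1b/TNFa pre-activated) + biotin-GST-cJun 1-79 + anti-pSer73 cJun; cpd titration, 15 min RT; ATP 10 uM start; Tris pH 7.6, MgCl2, DTT, vanadate; beads in EDTA buffer; AlphaScreen.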

Experiment [7] addresses 3',5'-cyclic-AMP phosphodiesterase 4B (Homo sapiens) (UniProt Q07343). The experiment in a line: qHTS Assay for Inhibitors of PDE-IV (AID 607; active = well fitted activation curve with a large enough effect in the main read-out, with a control signal flat, not every such curve was filed as active; note: % of control where 0% means no effect). Particulars: HEK293 ACTOne CNG channel cells, membrane potential fluorescence; series mostly up to 22.9 µM. The procedure, abridged: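 The readout is membrane depolarisation from a cAMP-sensing CNG channel, detected with a potential dye at ex 535/em 590. Cells were HEK293-derived (endogenous PDE-IV) at 1000 cells/well, titrated up to 22.9 uM final.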

The nature of experiment [8]: qHTS Assay for Lipid Storage Modulators (AID 1519; calls by dose curve). Particulars: Drosophila S3 cells, BODIPY lipid droplet/cell ratio, laser cytometry, cells loaded with oleic acid; for activity change, negative = inhibition: at 57.5 µM (top of the series). In a few lines: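 Cells seeded at 5,000 per well were treated with compounds over a concentration series and loaded with oleic acid (400 uM, as added). Lipid droplet fluorescence (488 nm excitation, 500-530 nm channel) was read by laser-scanning cytometry and normalized to 20 uM Triacsin C.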

Experiment [9] in a line: Primary qHTS for small molecule stabilizers of the endoplasmic reticulum resident proteome: Secreted ER Calcium Modulated Protein (SERCaMP) assay (AID 1508630; active = well fitted curve in the direction sought with a large enough effect; an effect the other way counts as inactive or inconclusive; note: % is set by controls: 0 for no effect and ±100 for the full control effect). Particulars: SH-SY5Y GLuc-SERCaMP (Gaussia luciferase released on ER calcium loss) secretion, thapsigargin, luminescence; series mostly up to 38.4 µM. The procedure, abridged: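 The SH-SY5Y reporter protocol was run at 3 concentrations up to 38.3 uM (primary) or 11 concentrations (follow-up): 16 h compound, 100 nM thapsigargin for 4 h, then extracellular luciferase luminescence.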

Experiment [10] concerns the target Glucocorticoid receptor (Homo sapiens) (UniProt P04150). The experiment in a line: GR-GFP Redistribution (AID 450;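 active = compounds whose dose series gives a full or clear partial fitted curve of increased nuclear translocation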; note: potency is the fitted concentration of half-maximal effect). Particulars: U2OS GR-GFP nuclear translocation, laser cytometry, 2 h.
Experiment [11] addresses Cytochrome P450 3A4 (Homo sapiens) (UniProt P08684). The experiment in a line: qHTS Assay for Inhibitors and Substrates of Cytochrome P450 3A4 (AID 884; active = well fitted curve in the direction sought with a large enough effect; an effect the other way counts as inactive or inconclusive; note: potency is the fitted concentration of half-maximal effect; nearly all actives have a fitted effect of over 50% in size). The conditions noted are these: recombinant CYP3A4, Luciferin-PPXE luminescence; series mostly up to 57.1 µM. In a few lines:
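Luminescent readout of luciferin produced by CYP3A4 (20 nM) dealkylation of Luciferin-PPXE, 25 uM (its KM). NADPH-driven reaction ran 60 min at RT after 10 min compound preincubation; data scaled to 57 uM ketoconazole as 100% inhibition.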

Experiment [12] shares this target. The experiment in a line: qHTS Assay for Activators of Cytochrome P450 3A4 (AID 885; active = well fitted curve in the direction sought with a large enough effect; an effect the other way counts as inactive or inconclusive; note: nearly all actives have a fitted effect of over 65% in size). Particulars: recombinant CYP3A4, Luciferin-PPXE luminescence, 60 min; series mostly up to 57.1 µM. The procedure, abridged: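 Activators are scored by enhanced luminescence from CYP3A4 conversion of luciferin-PPXE (25uM, equal to KM) to luciferin, after 60 min at RT with an NADPH-regenerating system.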

A short description of experiment [13]: Confirmation and Secondary Assay for Modulators of Hemoglobin Beta Chain Splicing at IVS2 654 locus (AID 910; active = well fitted curve in the direction sought with a large enough effect; an effect the other way counts as inactive or inconclusive;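 note: HeLa cells stably carrying EGFP split by mutant beta-globin IVS2-654 intron; % of control where 0% means no effect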). Particulars: HeLa EGFP-654 splicing reporter, GFP fluorescence, 48 h; series mostly up to 38.3 µM. In a few lines: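 HeLa cells stably expressing EGFP interrupted by β-globin IVS2-654 intron, seeded overnight in Opti-MEM/2% FCS, then treated 2 days at 37 °C. Restored splicing read as total peak GFP intensity per well by laser scanning cytometry (488 nm excitation, 500–520 nm emission); 500 nM antisense PNA as control.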

Experiment [14] can be described thus: Confirmation and Secondary Assay for Modulators of Hemoglobin Beta Chain Splicing at IVS2 705 locus (AID 930; active = well fitted curve in the direction sought with a large enough effect; an effect the other way counts as inactive or inconclusive;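 note: HeLa cells stably expressing the EGFP-705 splicing reporter; GFP fluorescence per well restored by corrected splicing of the IVS2-705 intron in EGFP; % of control where 0% means no effect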). The conditions noted are these: HeLa EGFP-705 splicing reporter, GFP fluorescence, 48 h; series mostly up to 38.3 µM. The procedure, abridged: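 HeLa IVS2-705 EGFP reporter cells, 500/well, compound 2 d at 37C; correct splicing yields fluorescent EGFP. Control: 500 nM antisense PNA. Read-out: total peak GFP intensity.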

The target in experiment [15] is Ubiquitin carboxyl-terminal hydrolase 1 (Homo sapiens) (UniProt O94782). The experiment in a line: Inhibitors of USP1/UAF1: Pilot qHTS (AID 504865; active = well fitted curve in the direction sought with a large enough effect; an effect the other way counts as inactive or inconclusive;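 note: rhodamine fluorescence freed from ubiquitin-rhodamine substrate followed over time; top concentration of the series differs between compounds; % is set by controls: 0 for no effect and ±100 for the full control effect; nearly all actives have a fitted effect of over 35% in size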). The conditions noted are these: purified USP1/UAF1, Ub-rhodamine cleavage fluorescence; series mostly up to 54.9 µM. In a few lines: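 1nM USP1/UAF1 + cpd, 15 min RT; start w/ Ub-Rho 150nM final; kinetic FL 480/540 nm, 6 reads q60 s. Buffer 50mM HEPES pH 7.8, 0.5mM EDTA, 1mM TCEP, 0.01% Tween-20, 0.1 mg/ml BSA.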
Sequence of Ubiquitin carboxyl-terminal hydrolase 1 (Homo sapiens) (O94782 whole entry, looked up): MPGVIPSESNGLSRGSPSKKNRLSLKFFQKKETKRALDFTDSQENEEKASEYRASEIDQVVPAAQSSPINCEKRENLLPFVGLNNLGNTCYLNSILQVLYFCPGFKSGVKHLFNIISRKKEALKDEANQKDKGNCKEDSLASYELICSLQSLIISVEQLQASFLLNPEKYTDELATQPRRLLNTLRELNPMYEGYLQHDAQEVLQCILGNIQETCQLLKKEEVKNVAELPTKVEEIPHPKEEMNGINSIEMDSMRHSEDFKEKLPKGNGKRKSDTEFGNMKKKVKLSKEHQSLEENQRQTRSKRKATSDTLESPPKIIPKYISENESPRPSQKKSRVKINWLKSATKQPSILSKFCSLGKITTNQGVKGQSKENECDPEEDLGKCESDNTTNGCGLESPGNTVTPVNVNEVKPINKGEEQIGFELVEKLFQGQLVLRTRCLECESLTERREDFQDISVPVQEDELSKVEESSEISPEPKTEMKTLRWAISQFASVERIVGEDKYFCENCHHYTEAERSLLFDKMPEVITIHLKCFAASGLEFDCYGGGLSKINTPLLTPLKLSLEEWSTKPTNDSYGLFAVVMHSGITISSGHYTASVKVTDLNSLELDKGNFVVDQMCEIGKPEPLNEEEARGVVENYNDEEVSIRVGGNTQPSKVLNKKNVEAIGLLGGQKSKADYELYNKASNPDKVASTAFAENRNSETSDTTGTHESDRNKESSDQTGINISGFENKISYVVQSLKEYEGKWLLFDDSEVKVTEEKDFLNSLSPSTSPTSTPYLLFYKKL

Experiment [16] is described as follows: NFAT Signaling Pathway (AID 444). Particulars: Jurkat NFAT-bla M1, carbachol, beta-lactamase ratio, 5 h; at 7.69 µM (top of the series) unless noted. The procedure, abridged: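 Jurkat cells with NFAT-driven β-lactamase reporter and co-expressed M1 receptor, stimulated with carbachol (final 1 uM, ~EC50), compound titration, 5 h at 37 °C. CCF4 loaded 1 h at RT; 460/530 nm ratio gave %activity and AC50.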

Experiment [17] has as its target Cytochrome P450 2D6 (Homo sapiens) (UniProt P10635). The experiment in a line: qHTS Assay for Inhibitors and Substrates of Cytochrome P450 2D6 (AID 891; active = well fitted curve in the direction sought with a large enough effect; an effect the other way counts as inactive or inconclusive; note: potency is the fitted concentration of half-maximal effect; nearly all actives have a fitted effect of over 60% in size). Particulars: recombinant CYP2D6, luciferin-ME EGE luminescence; series mostly up to 57.1 µM. The procedure, abridged: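 Luminescent read-out of luciferin formed by 5 nM human CYP2D6 demethylating 30 uM Luciferin-ME EGE (Km level) over 60 min at room temperature after NADPH regeneration addition. Data normalized to full inhibition by 1.43 uM quinidine.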

The mark [18] stands for this setting: measured here: cell count channel max response.
[19] abbreviates: measured here: lipid channel max response.

Sequence of Cytochrome P450 3A4 (Homo sapiens) (P08684 whole entry, looked up): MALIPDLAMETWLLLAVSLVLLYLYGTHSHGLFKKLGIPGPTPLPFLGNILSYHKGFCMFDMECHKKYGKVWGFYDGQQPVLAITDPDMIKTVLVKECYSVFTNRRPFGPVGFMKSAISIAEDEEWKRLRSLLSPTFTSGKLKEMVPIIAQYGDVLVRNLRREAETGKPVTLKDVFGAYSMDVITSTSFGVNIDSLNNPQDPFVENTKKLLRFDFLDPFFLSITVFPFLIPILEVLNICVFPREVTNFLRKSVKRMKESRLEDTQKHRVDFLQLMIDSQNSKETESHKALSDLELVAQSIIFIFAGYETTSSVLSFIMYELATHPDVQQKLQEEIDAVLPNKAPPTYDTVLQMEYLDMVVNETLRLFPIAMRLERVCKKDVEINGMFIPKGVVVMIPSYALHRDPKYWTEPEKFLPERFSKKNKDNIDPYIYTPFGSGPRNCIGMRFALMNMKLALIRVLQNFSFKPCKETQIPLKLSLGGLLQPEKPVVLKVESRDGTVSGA
Sequence of Glucocorticoid receptor (Homo sapiens) (P04150 whole entry, looked up, the tested form may be a part): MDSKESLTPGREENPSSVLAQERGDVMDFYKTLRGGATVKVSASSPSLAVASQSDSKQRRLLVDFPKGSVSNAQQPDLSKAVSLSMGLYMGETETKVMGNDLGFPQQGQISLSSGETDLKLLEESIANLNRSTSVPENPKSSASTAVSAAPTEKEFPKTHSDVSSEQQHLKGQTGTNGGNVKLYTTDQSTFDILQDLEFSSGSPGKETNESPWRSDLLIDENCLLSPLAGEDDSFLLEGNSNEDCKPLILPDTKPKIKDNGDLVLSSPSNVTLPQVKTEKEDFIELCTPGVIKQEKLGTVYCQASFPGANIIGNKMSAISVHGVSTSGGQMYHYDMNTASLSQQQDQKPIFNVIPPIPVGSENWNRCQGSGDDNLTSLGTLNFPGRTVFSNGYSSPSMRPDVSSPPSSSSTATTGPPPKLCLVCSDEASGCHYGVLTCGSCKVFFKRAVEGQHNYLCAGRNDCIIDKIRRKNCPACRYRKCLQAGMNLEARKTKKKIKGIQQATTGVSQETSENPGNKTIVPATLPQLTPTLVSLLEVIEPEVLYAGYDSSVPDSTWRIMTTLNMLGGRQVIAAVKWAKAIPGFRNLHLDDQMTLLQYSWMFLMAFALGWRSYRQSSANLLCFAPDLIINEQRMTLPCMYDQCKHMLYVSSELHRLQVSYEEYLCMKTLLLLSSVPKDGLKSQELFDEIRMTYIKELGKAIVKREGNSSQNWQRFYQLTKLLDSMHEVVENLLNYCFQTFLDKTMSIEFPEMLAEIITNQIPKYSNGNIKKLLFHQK
Sequence of Lysosomal acid glucosylceramidase (Homo sapiens) (P04062 whole entry, looked up): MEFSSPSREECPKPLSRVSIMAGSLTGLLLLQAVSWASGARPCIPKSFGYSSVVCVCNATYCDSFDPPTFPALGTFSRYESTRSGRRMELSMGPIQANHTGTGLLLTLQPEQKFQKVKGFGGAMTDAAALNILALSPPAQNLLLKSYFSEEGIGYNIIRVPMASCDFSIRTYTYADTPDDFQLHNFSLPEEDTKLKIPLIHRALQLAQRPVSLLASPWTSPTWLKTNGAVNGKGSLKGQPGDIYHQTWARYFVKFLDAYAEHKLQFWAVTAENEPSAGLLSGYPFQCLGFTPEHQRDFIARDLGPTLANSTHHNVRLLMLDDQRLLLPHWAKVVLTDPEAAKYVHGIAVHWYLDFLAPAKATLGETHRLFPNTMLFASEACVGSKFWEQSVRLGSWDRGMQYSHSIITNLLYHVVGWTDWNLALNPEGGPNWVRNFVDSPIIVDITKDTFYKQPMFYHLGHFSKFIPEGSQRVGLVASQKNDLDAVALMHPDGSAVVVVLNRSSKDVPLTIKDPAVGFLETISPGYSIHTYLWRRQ
Sequence of 3',5'-cyclic-AMP phosphodiesterase 4B (Homo sapiens) (Q07343 whole entry, looked up): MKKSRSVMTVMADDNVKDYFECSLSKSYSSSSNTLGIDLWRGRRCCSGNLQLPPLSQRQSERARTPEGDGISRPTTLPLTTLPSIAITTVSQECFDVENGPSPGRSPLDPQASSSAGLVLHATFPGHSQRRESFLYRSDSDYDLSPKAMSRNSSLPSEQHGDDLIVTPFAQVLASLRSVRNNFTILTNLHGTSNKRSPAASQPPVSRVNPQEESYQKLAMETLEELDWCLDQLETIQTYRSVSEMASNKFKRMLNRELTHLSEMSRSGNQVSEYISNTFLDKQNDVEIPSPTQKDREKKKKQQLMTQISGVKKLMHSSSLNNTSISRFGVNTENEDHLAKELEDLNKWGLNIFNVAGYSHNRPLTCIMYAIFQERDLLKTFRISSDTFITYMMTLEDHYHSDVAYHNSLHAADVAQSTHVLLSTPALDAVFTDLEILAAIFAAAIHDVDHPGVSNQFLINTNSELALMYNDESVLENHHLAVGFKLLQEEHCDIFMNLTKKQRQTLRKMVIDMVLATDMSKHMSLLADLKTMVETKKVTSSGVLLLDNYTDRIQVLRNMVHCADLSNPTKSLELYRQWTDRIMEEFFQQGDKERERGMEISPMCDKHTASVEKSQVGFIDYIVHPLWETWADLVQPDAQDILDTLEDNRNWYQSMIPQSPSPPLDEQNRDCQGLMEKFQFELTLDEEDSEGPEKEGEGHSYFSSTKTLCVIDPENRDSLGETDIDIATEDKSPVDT
Sequence of Cytochrome P450 2D6 (Homo sapiens) (P10635 whole entry, looked up): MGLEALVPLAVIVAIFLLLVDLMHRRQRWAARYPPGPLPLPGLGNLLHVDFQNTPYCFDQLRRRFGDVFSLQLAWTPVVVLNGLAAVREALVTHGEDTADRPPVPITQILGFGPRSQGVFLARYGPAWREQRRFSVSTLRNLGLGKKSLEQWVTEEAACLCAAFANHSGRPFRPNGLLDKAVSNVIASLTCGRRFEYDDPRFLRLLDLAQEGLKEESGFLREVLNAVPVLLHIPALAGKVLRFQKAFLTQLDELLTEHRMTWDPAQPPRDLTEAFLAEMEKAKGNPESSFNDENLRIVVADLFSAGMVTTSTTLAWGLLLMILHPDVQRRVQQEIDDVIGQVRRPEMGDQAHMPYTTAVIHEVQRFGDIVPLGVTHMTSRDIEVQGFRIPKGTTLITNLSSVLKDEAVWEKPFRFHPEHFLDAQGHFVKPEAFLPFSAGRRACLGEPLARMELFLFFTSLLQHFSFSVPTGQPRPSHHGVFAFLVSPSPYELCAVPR

As to `CC(=O)N1CCC2(CCN(Cc3cc(C(F)(F)F)cc(C(F)(F)F)c3)CC2)CC1`, the Potency in experiment [1] is > 11.4 µM (inactive); in experiment [3], 15.8 µM (active); in experiment [5] it was > 46 µM (inactive). The activity change, negative = inhibition is -20.5% (inactive) in [2] and 2.13% (inactive) in experiment [8]. Further, the activity, negative = inhibition in experiment [4] was 8.31% (inactive). Moreover, in experiment [6], the result was inactive. Further, the Potency entry in [7] and in experiment [9] was “inactive” in each case. In addition, the max response in experiment [8] (setting [18]) worked out at 6.37%; in experiment [8] (setting [19]) it was 10.7%.

On to `Cc1noc(C)c1-c1nccc(NCc2cccnc2)n1`, for which the Potency in experiment [1] was > 11.4 µM (inactive); in experiment [3], 0.158 µM (active); in [10] it was > 46 µM (inactive); in experiment [5], > 46 µM (inactive); in [11], 3.98 µM (active). Moreover, the results for the activity change, negative = inhibition in experiment [2] and in [8] were 7.38% (inactive) and 4.68% (inactive), respectively. Also, in experiment [4], the activity, negative = inhibition is 10.1% (inactive). In addition, the outcome in experiment [6], in experiment [13] and in experiment [14] was inactive. Further, the Potency result in [12], in experiment [15] and in experiment [9] was “inactive” each time. Further, the figures for the max response in experiment [8] (setting [18]) and in experiment [8] (setting [19]) were 14.6% and 21.8%, respectively.

Regarding `CC(=O)N1CCC[C@@]2(CCN(c3ncccn3)C2)C1`, the Potency in experiment [1] is > 11.4 µM (inactive); in [5], > 46 µM (inactive). The activity change, negative = inhibition is 2.25% (inactive) in experiment [2], 13.2% (inactive) in experiment [16] and 2.8% (inactive) in [8]. Further, the Potency result in experiment [3], in experiment [7] and in experiment [9] was “inactive” in each case. Moreover, the outcome in [6] was inactive. The max response was 18.6% in [8] (setting [18]) and 25.4% in experiment [8] (setting [19]).

`O=C(c1ccco1)N1CCC2(CC1)CN(Cc1cc(C(F)(F)F)cc(C(F)(F)F)c1)C2`: the figures for the Potency in [1], in experiment [5] and in experiment [17] were > 11.4 µM (inactive), > 46 µM (inactive) and 6.31 µM (active), respectively. Moreover, the activity change, negative = inhibition in [2] is 5.99% (inactive); in [16], 15.6% (inactive); in [8], -5.85% (inactive). Moreover, the Potency entry in experiment [3], in experiment [7] and in experiment [9] was “inactive” each time. For the same molecule, the molecule was called inactive in experiment [6]. The max response came to 13.1% in experiment [8] (setting [18]) and 7.42% in experiment [8] (setting [19]).

Consider `COc1ccc(-c2nc3cnc(N4CCNCC4)nc3n(Cc3ccc(F)cc3)c2=O)cc1`, for which the Potency was > 11.4 µM (inactive) in [1], > 9.22 µM (inactive) in [10] and > 46 µM (inactive) in experiment [5]. In addition, the activity change, negative = inhibition in [2] is 83.5% [activator] (active); in [16], 88% [activator] (active); in experiment [8], 4.56% (inactive). For the same molecule, the Potency result in [3], in experiment [12] and in experiment [9] was “inactive” throughout. Also, in experiment [6], the molecule was called inactive. The max response in experiment [8] (setting [18]) amounted to 15.2%; in experiment [8] (setting [19]), 24.4%.

Take `Cc1cccc(CNc2ncnc3ccc(-c4cccc(C#N)c4)cc23)c1`: the Potency was > 11.4 µM (inactive) in experiment [1], 0.631 µM (active) in experiment [3] and > 46 µM (inactive) in experiment [5]. The figures for the activity change, negative = inhibition in [2], in experiment [16] and in experiment [8] were -19.4% (inactive), -25.8% (inactive) and 0.488% (inactive), respectively. Besides, the result in experiment [6], in experiment [13] and in experiment [14] was inactive. Moreover, the max response was -20.2% in experiment [8] (setting [18]) and -19.2% in [8] (setting [19]). The Potency result in [9] was “inactive”.

`Cc1noc(C)c1C(=O)N1CCC[C@@]2(CCN(Cc3ccccc3)C2)C1`: the values for the Potency in experiment [1], in experiment [5] and in experiment [17] were > 11.4 µM (inactive), > 46 µM (inactive) and 7.94 µM (active), respectively. In addition, the results for the activity change, negative = inhibition in experiment [2], in experiment [16] and in experiment [8] were -8.33% (inactive), 4.21% (inactive) and 2.65% (inactive), respectively. Further, the Potency result in experiment [3], in experiment [7], in experiment [12] and in experiment [9] was “inactive” in each case. Besides, the outcome in [6] was inactive. In addition, the max response came to 16.8% in [8] (setting [18]) and 22.2% in experiment [8] (setting [19]).
